# Rows were chosen to be rich in hits. Some 2.4% of all compounds tested hit in one or more screens of this group.
# D2 PAM-1 = potentiates the human D2 dopamine receptor allosterically; P14416; DiscoveRx D2 beta-arrestin cells, luminescence, 90 min; 100% = 57 uM dopamine signal; potentiation, % (concentration not given with the values); 360,000 compounds, 0.23% hits; AID 624464; in the data active = potentiation above about 50%; inconclusive = mostly about 30% to 49%
# Target sequence (P14416 whole entry, looked up): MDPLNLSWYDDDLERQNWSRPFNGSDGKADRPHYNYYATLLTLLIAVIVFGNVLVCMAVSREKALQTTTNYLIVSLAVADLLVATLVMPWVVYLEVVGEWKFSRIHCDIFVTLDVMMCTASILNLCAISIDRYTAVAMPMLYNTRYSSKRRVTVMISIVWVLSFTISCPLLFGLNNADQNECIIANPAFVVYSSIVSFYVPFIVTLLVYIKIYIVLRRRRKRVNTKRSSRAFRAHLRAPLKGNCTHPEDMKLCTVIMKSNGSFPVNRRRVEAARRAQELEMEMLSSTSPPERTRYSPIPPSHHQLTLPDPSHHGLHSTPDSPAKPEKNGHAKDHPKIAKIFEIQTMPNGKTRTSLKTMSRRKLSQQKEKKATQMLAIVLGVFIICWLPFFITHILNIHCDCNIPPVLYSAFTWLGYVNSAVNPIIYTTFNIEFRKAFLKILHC
#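 D2 cells co-treated with compound plus 50 nM dopamine (EC20) for 90 min at 37 deg C to detect potentiation. Beta-arrestin recruitment was read as enzyme-fragment luminescence after 1 h at ambient temperature. Full response was set by 57 uM dopamine.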
# D2 antagonist = antagonists of human D2 dopamine receptor; inhibition, % at 10 µM; P14416; 340,000 compounds, 2% hits; HEK293 TREx D2 cells, calcium flux, dopamine EC80; in the data active = inhibition above about 30%; inactive = below that, where a call was filed; note: 0% is about no effect
#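 Compounds are added to dye-loaded, induced HEK293 T-REx cells coupled to calcium release via D2; after a 3 min kinetic read an EC80 dopamine stimulus is given and fluorescence is recorded for 3 more min.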
# D2 ag-1 = activates the human D2 dopamine receptor; HEK293 T-REx D2 cells, calcium flux agonist mode; P14416; 340,000 compounds, 0.53% hits; activation, % at 2 µM; AID 485358;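 active = activation over 3 SD above normal in the single-dose calcium agonist read, cut at about 30% in these data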; note: 0% is about no effect
#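 In this primary screen, compounds producing a positive calcium signal within 180 s of addition to tetracycline-induced, force-coupled HEK293 Trex D2 cells are flagged; cells are dye-loaded with a no-wash calcium kit beforehand.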
# D2 PAM-2 = D2 dopamine receptor (human) potentiation; P14416; HEK293 T-REx D2, calcium flux, EC20 dopamine potentiation; potentiation, % at 10 µM; 340,000 compounds, 0.34% hits;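 active = potentiation over 3 SD above the plate norm, cut at about 30% in these data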; note: 0% is about no effect
#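 Primary screen. Calcium kinetics in induced HEK293 T-REx D2 cells: compound pre-addition 180 s, EC20 dopamine, 180 s more.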
# D2 ag-2 = activates the human D2 dopamine receptor; DiscoveRx PathHunter D2 beta-arrestin, luminescence, 90 min; 100% = 57 uM dopamine signal; activation, % (concentration not given with the values); P14416; 360,000 compounds, 0.084% hits; AID 624465; in the data active = activation above about 40%; inconclusive = between about 15% and that limit
#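 Agonist mode: compounds alone added to overnight-plated D2 PathHunter cells for 90 min at 37 C, with 57 uM final dopamine (EC100) defining full response. Beta-arrestin recruitment detected by chemiluminescent reagent, read after 1 h at ambient temperature.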
# D3 ag = D3 receptor agonism confirmed, beta-arrestin readout. shares compounds with D2 ag-1. DiscoveRx D3 beta-arrestin cells, luminescence, 90 min. Potency, µM (doses to about 76.9 µM), for inactives: top-dose activation, usual class: activators. 2,300 compounds, 4% hits;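 note: potency is the fitted concentration of half-maximal effect; 100% = dopamine control response; nearly all actives have a fitted effect of over 70% in size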
# D2 ag-3 = activates human D2 dopamine receptor in D3 counterscreen; DiscoveRx PathHunter D2 beta-arrestin, luminescence, 90 min; response scale: percent relative to full dopamine signal; Potency, µM (highest dose often 76.9 µM), without a hit: at the top dose activation, usual class: activators; shares compounds with D2 ag-1; 2,300 compounds, 5.9% hits; note: potency is the fitted concentration of half-maximal effect; % of control where 0% means no effect; nearly all actives have a fitted effect of over 70% in size
# Active calls of the source: *; ? = inconclusive; nt = no result shown. Unless noted, calls come from the whole dose curve; as a rule, active = well fitted activation curve with a large enough effect; inconclusive = small, poorly fitted or top-dose-only effect; inactive = flat fitted curve, though single readings scatter.
SMILES,D2 PAM-1,D2 antagonist,D2 ag-1,D2 PAM-2,D2 ag-2,D3 ag,D2 ag-3
CCN(Cc1ccccc1)C(=O)Nc1ccc2c(c1)N(C)C(=O)c1ccccc1S2,nt,nt,0.1,-2.4,nt,nt,nt
COc1ccccc1NC(=O)c1cccc(S(=O)(=O)N2CCN(Cc3ccccc3)CC2)c1,-66.9,10.5,-0.3,0.6,-2.4,nt,nt
CC(O)CNc1nc2c(c(=O)n(Cc3ccccc3)c(=O)n2C)n1C (stereo not given),-7.0,-19.4,0.5,14.5,-4.3,nt,nt
CCOC(=O)c1c(C)n(-c2ccc(C)cc2)c2c(CC(C)=O)c(Br)c(OC)c(O)c12,-3.7,-5.2,0.4,3.5,-1.2,nt,nt
Cc1cc(C2=NNC(=NCCc3ccccc3)SC2)c(C)n1CC1CCCO1 (stereo not given),-16.6,22.1,22.0,-19.5,4.0,-10.9%,-1.4%
CSc1ccc(-c2nc3cccc(C)n3c2Nc2ccc(Cl)cc2)cc1,nt,nt,0.1,6.8,nt,nt,nt
O=C(NC1(C(F)(F)F)NC(=O)N(c2ccccc2)C1=O)c1cccs1 (stereo not given),-11.9,29.6,-0.1,-5.5,-5.4,8.8%,-3.9%
Cc1oc(-c2cccc(Cl)c2)nc1Cn1c(SCc2ccc(F)cc2)nc2cccnc21,nt,nt,1.0,2.9,nt,nt,nt
Cc1cccc(Cn2c(=O)oc3ccc(C)cc32)c1,-4.0,31.5*,23.8,10.7,2.9,-7.7%,-2.5%
CC1CN(CCOc2ccc(F)cc2)CC(C)O1 (stereo not given),-4.2,-5.6,-0.5,5.2,-2.3,nt,nt
Cc1ccc(C(=O)N2CCN(C34CC5CC(CC(C5)C3)C4)CC2)o1,-13.3,nt,nt,nt,0.3,-2.3%,0.6%
COc1ccc2[nH]cc(C3N4CC5(C)CN3CC(C)(C4)C5=O)c2c1 (stereo not given),-3.2,-21.8,58.4*,-14.0,-0.3,2.7%,-2.3%
COc1ccc(OC)c(NC(=O)c2cccc(N3C(=O)C4C5CCC(C5)C4C3=O)c2)c1 (stereo not given),5.2,nt,nt,nt,11.5,19.2%,?
COc1ccc(-c2cc(C(=O)N3CCCC(C(F)(F)F)C3)c3ccccc3n2)cc1 (stereo not given),1.5,6.7,-0.2,8.9,1.7,-7.4%,-2.2%
O=S1(=O)c2ccccc2N(Cc2ccc(Cl)cc2F)c2ccccc21,nt,nt,0.5,10.8,nt,nt,nt
CC12CCC(=O)N1C(C(=O)N1CCN(c3ccccc3)CC1)CS2 (stereo not given),-4.8,19.4,0.9,-9.0,2.3,nt,nt
Cn1cnc(S(=O)(=O)N2CCC(C(=O)Nc3ccc(Cl)c(C(F)(F)F)c3)CC2)c1,nt,nt,-3.9,-5.0,nt,nt,nt
CCn1c(=O)c2sccc2n2c(CCC(=O)Nc3ccc(C(C)C)cc3)nnc12,nt,nt,-0.4,13.7,nt,nt,nt
CCOc1ccccc1N(C)C(=O)c1c2c(nc3ccccc13)C(=O)N(C1CCCCC1)C2,nt,nt,1.2,1.4,nt,nt,nt
CC(=O)c1ccc(OC(C)C(=O)OCC(=O)NCCc2ccccc2)cc1 (stereo not given),7.5,18.2,0.1,6.6,0.7,2.5%,-1.4%
CCc1ccc(OCC(=O)Nc2cc(-c3nc4cc(C)ccc4o3)ccc2C)cc1,nt,nt,0.2,-0.1,nt,nt,nt
CCCNC(=O)C(Cc1ccc(Cl)cc1)NC(=O)c1ccc(C#N)cc1 (stereo not given),-1.3,1.7,0.2,1.1,-9.2,-1.5%,-3.7%
Cc1ccc(-c2csc(NC(=O)C[n+]3cc(-c4ccccc4)n4c3CCC4)n2)cc1,3.6,63.8*,77.1*,-20.8,7.3,6.8%,17.9%
CN1C(=O)c2ccccc2Sc2ccc(NC(=O)N3CCN(c4ccccc4F)CC3)cc21,nt,nt,nt,-3.2,nt,nt,nt
COc1cc(NC(=O)CCc2c(C)nc3nc(-c4cc(OC)cc(OC)c4)nn3c2C)cc(OC)c1,nt,nt,-0.2,-10.0,nt,nt,nt
